In one test the target is RSPH9. The test can be described thus: pooled miR-30 sensor sort-seq; sequence = guide strand. The conditions noted are these: shRNA.
With TAGCTCAACAGGCTCCCTGAAA, the sensor-assay potency score (higher = more potent) was -1.11.
With TTATTCTTTAGCTCAACAGGCT, the sensor-assay potency score (higher = more potent) is -0.377.
As to TCTTATTCTTTAGCTCAACAGG, the sensor-assay potency score (higher = more potent) was -1.48.
For TTAACCAGCATAAGAGACGTGA, the sensor-assay potency score (higher = more potent) amounted to 0.0215.
Still for that read-out and setting: the same measure for TTTAGCTCAACAGGCTCCCTGA: -0.548.
Same read-out and setting: the same measure for TCAATGACAGACACCAAGCGGG: -0.168; for TATTTCTTCTTCAAAGACTTTT: -0.914.

In another test the target is RTF1. Described as above. The conditions noted are these: shRNA.
As for TTCGTTTTTCTCGCTCTGCTTT, the sensor-assay potency score (higher = more potent) is -0.471.
Same read-out and setting: the same measure for TTGAGACAAACTCTAAACGGAA: -0.778; for TTCTTGATTTCAAATCTTCTTT: -0.27.
The sequence TTTCTCTGTCATCTGTTCCAGA registered a sensor-assay potency score (higher = more potent) of -0.00304.
The same measure, in the same setting: for TACTTTGAACAGATCTTCTGAG the value was 0.376; for ATTGATTTCATCTAGAGTGGGC, 0.501; for TTTGAGACAAACTCTAAACGGA, 0.185.
For the sequence TTGAGATTTCTTGTCTAGTTTC, the sensor-assay potency score (higher = more potent) is -0.921.
For the sequence TACAATCTCTTCAATGTCCTGA, the sensor-assay potency score (higher = more potent) came to 0.771.
On the same count and under the same terms, the same measure for TTTTTCTTGATTTCAAATCTTC: -0.239.
Still for that read-out and setting: the same measure for TTCATCATCAGAGTAGACCTCA: 0.818.

The target in a further test is RTN4. Described as above. The conditions noted are these: shRNA.
The sequence TAAAGATCTAACAACGATCTGT came in with a sensor-assay potency score (higher = more potent) of 0.175.
In turn, TAACTAACTTCTCTTCTTCATC came in with a sensor-assay potency score (higher = more potent) of -0.896.
Still for that read-out and setting: for TTCACTTTCACATGCTTCCTGT the value was -0.0605.
As to TTTCTGAAGTAGGATCTCCTAA, the sensor-assay potency score (higher = more potent) was -0.155.
The same measure, in the same setting: the same measure for TTTTGTGTTATCTAAACTGAGC: -0.981; for TTGTGACATAATCTGTCTCAGA: -1.04; for TTCTAGGTCAGTATATTCCCTG: -0.784.
On the same count and under the same terms, for TAAATCTCTATCTATGAGTAGA the value was -0.547.
TATTACTAACTAACTTCTCTTC: the sensor-assay potency score (higher = more potent) was -0.121.
The sequence TATCTGTTGTGACATAATCTGT returned a sensor-assay potency score (higher = more potent) of -0.595.
The same measure, in the same setting: the same measure for TTTCTGAAGACACAACTTCATC: -1.21; for TTTCTGAGTATTCTAATTCTGA: -0.686.

A further test addresses RTTN. The test is described as above. The settings on record: shRNA.
TTAGTAAGTCTAGACAGCCATC returned a sensor-assay potency score (higher = more potent) of -1.38.
The same measure, in the same setting: the same measure for TAGAGATTTCTGATTTTCCTGA: 0.353; for TATCATCTGTTTCTTCTCGTGC: 0.159; for TTCTTCACTATGACTACCCAAA: -0.98.
The sequence TTTAATAACACCATCCTCCTTT had a sensor-assay potency score (higher = more potent) of 0.89.
The sequence TTAATAACCAGCTCTCTTCTGT came in with a sensor-assay potency score (higher = more potent) of 0.265.
Regarding TTCAAATCAAACATACACCGTC, the sensor-assay potency score (higher = more potent) stood at 0.646.
As for TTTCCTGTCAGTAACTTCCATG, the sensor-assay potency score (higher = more potent) is -0.534.
Still for that read-out and setting: for TACTCTTCTGAATTACTCCTTT the value was 0.0347.
Note: reference of the scale not given here.
